Assay outcomes: PubChem, National Center for Advancing Translational Sciences (NCATS)
In the library only some 8% were active in any assay of this set; here they are far more common.
LASV entry inh: inhibitors of Lassa virus binding or cell entry | Potency, µM (doses to about 37.9 µM), for inactives: top-dose activity change, negative = inhibition, usual class: inhibitors | 1.2% of 300,000 active | AID 540256 | Lassa virus pseudotype entry inhibition, cell reporter; calls by dose curve; tested in HEK293 cells; also: potency is read from the fitted curve at half-maximal effect; % is scaled to controls: 0 for no effect and ±100 for the full control effect; nearly all actives have a fitted effect of over 50% in size
HCV inh: blocks hepatitis C virus; Huh7.5.1 HCVcc-Cre infection, luciferase reporter, 44 h; Potency, µM (highest dose often 41.8 µM), inactives show at the top dose activity change, negative = inhibition, most hits filed as inhibitors; 3.4% of 340,000 active; active = well fitted inhibition curve with a large enough effect; inconclusive = small, poorly fitted or top-dose-only effect, or another doubt; inactive = no such curve, though single readings can be large or run the other way; also: potency is read from the fitted curve at half-maximal effect; % is scaled to controls: 0 for no effect and ±100 for the full control effect
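Infectious HCV cell culture screen: compound-treated cells (1,000/well, pre-plated 4 h) are infected with HCVcc-Cre at roughly 0.5 moi and grown 44 h. Infection is quantified by luciferase signal after 15 min substrate incubation at room temperature.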
SARS PLP yeast: blocks SARS-CoV papain-like protease in a yeast assay | S. cerevisiae expressing SARS-CoV PLpro, growth rescue | AID 485353 | Potency, µM (series often up to 32.9 µM), for the others: at the top dose activity, positive = growth rescue, most hits filed as activators | 0.19% of 330,000 active; calls by dose curve; also: potency is read from the fitted curve at half-maximal effect; 0% is about no effect; nearly all actives have a fitted effect of over 55% in size
MARV entry inh: Marburg virus entry inhibition; Marburg virus pseudotyped entry inhibition, cell reporter; Potency, µM (series often up to 37.8 µM), without a hit: at the top dose activity change, negative = inhibition, actives largely listed as inhibitors; 1.8% of 300,000 active; calls by dose curve; tested in HEK293 cells; also: potency is read from the fitted curve at half-maximal effect; % is scaled to controls: 0 for no effect and ±100 for the full control effect
HCMV inh: blocks human cytomegalovirus replication. HFF cells, HCMV-luciferase reporter, 72 h; hits give low values. activity change, negative = inhibition, % at 57.5 µM. 4.5% of 410,000 active; in the data active = activity change below about -60%; inconclusive = no clear call, values can overlap the other calls; inactive = above about -39%; also: % is scaled to controls: 0 for no effect and ±100 for the full control effect
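Screen run at 2 compound doses on HFFs infected with reporter HCMV, MOI 1 PFU/cell. Luciferase activity from cell lysates at 72 h post infection gave inhibition relative to buffer-only and Salinomycin wells.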
FMDV antiviral: foot and mouth disease virus antiviral activity; FMDV antiviral cell-based qHTS; Potency, µM (doses to about 57.9 µM), for the others: at the highest dose activity change, negative = inhibition, hits mostly inhibitors; 1.2% of 410,000 active; AID 1159524; calls by dose curve; tested in HEK293T cells; also: read-out not given here; potency is read from the fitted curve at half-maximal effect; % is scaled to controls: 0 for no effect and ±100 for the full control effect; nearly all actives have a fitted effect of over 45% in size
Numbers without * were called inactive; ? = inconclusive; nt = no result given; [ ] = remark or other dose.

SMILES	LASV entry inh	HCV inh	SARS PLP yeast	MARV entry inh	HCMV inh	FMDV antiviral
CC(C)(C)c1ccc(C(=O)Nc2ccc(S(N)(=O)=O)cc2)cc1	?	22µM*	3%	2%[46.1 µM]	-37	-22%
O=C(/C=C/Nc1ccc(F)cc1F)c1ccco1	?	?	-1%	?	119	-83%
COc1ccc(Sc2ccc(/C=C3\C(=O)NN(c4ccccc4)C3=O)o2)cc1	0%	-1%	0%	?	-14	40µM*
Cc1ccccc1-c1nc(N2CCNCC2)c2ccccc2n1	nt	nt	nt	nt	nt	-1%
O=C(CCCCCn1c(=O)[nH]c2ccccc2c1=O)NCc1cccc(Cl)c1	-16%[46.1 µM]	nt	nt	nt	72	13%
Cc1ccc(N(C(=O)Cn2nnc3ccccc32)C(C(=O)NCc2ccccc2)c2ccccn2)cc1 (centres undefined)	-16%	-28%	7%	?	?	3%
CC(C)(C)N=C1NN=C(c2ccc(Cl)cc2)CS1	nt	10µM*	6%	nt	?	5%
COc1ccccc1CNC(=O)CCCCn1c(=O)c2ccccc2n(CC(=O)Nc2c(C)cc(C)cc2C)c1=O	4%[46.1 µM]	nt	nt	-24%[46.1 µM]	-1	11%
Cc1ccc(OCCOCCn2c(-c3ccc(Cl)cc3)nc3ccccc3c2=O)cc1	-8%[46.1 µM]	nt	nt	2%[46.1 µM]	8	-20%
O=S(=O)(Nc1nc2ccccc2nc1Nc1ccc(N2CCOCC2)cc1)c1cc(Cl)ccc1Cl	?	?	11%	7.3µM*	-23	-21%
COC(=O)c1ccc(NC(=O)CSc2nnc(C)n2-c2ccccc2)cc1	6%	-6%	nt	-10%	19	4%
CN(C)Cc1nc2ccccc2c(=O)n1Cc1nc(-c2cccc([N+](=O)[O-])c2)cs1	?	11µM*	-3%	10%[46.1 µM]	44	-25%
Cc1sc(N/N=C/C=C/c2ccccc2)nc1-c1ccccc1	?	-19%	13µM*	11%	27	-1%
O=C(N/N=C/c1ccc(O)c2ncccc12)c1cccc(Br)c1	?	3.5µM*	-4%	13µM*	-99*	-4%
Cc1sc2ncnc(SC(C)C(=O)N3c4ccccc4Sc4ccccc43)c2c1C (centres undefined)	?	?	-25%	11µM*	?	-25%
COc1ccc(C2C(=O)N(C3CCCCCC3)CC(=O)N2CCC2=CCCCC2)cc1 (centres undefined)	-3%[46.1 µM]	nt	nt	nt	-3	-28%
Cc1ccc(Nc2ncnc3onc(C)c23)cc1Cl	?	nt	nt	nt	3	-17%
CCOC(=O)c1c(C)[nH]c(NC(=O)NNC(=O)c2ccccc2Cl)c1C	nt	11µM*	-4%	nt	-27	-20%
COc1cccc(Cn2c(=O)c(-c3cccs3)nc3cnc(OCc4ccccc4)nc32)c1	nt	nt	nt	nt	nt	-14%
COc1ccc(N2CCN(C(CNS(=O)(=O)c3cc(F)ccc3F)c3cccnc3)CC2)cc1 (centres undefined)	2%	2%	-11%	-18%	-107*	-9%
